For the first assay, the target named is Hexose transporter 1 (Plasmodium falciparum) (UniProt O97467). Description: ST_JUDE_LEISH: Cytotoxicity at 2uM final concentration against transgenic Leishmania Mexicana promastigotes LmPfHT that are glucose transport deficient and complemented with the Plasmodium falciparum hexose transporter. Activity is measured by DNA content using SYBR green in vitro. It is filed as functional.
Usually inhibition stands for the drop in the measured response relative to a control, in per cent. For the molecule `Oc1ccc2[nH]c(-c3ccc(F)cc3F)nc2c1CN1CCC(O)(c2ccccc2)CC1`, the inhibition was -0.92%.
As to `CC(Cc1ccc(NC(=O)c2ccc(CNCc3ccccc3)cc2)cc1)N(CCc1cccc(Cl)c1)C(=O)OC(C)(C)C` (stereo not given), the inhibition was determined as 4.74%.
The same measure, in the same setting: the result for `Cc1cccc(Nc2nc(N)c3ccccc3n2)c1` reads 16.5%; that for `Cc1nc(C)c(CC(=O)Nc2cccc(-c3cccc(-c4nc5cc(C(F)(F)F)ccc5[nH]4)c3)c2)s1`, 2.61%.
The same measure, in the same setting: the result for `CC(C)n1cc(CN2CCCC(C(=O)Nc3cccc(-c4cc5ccccc5[nH]4)c3)C2)cn1` (stereo not given) reads -0.11%.
Still for that read-out and setting: the figure for `CN1CCCC1CCNc1ncc2c(-c3ccc(NC(=O)Nc4cc(C(F)(F)F)ccc4F)c(F)c3)nn(C)c2n1` (stereo not given) is 0.21%.
As for `COc1c(C(=O)NC2CCN(Cc3ccccc3)C2)cnc2ccccc12` (stereo not given), the inhibition is 9.19%.
On the same count and under the same terms, the result for `Cc1ccc(NC(=O)c2ccc3nccnc3c2)cc1OC1CCN(Cc2ccc(F)cc2)CC1` reads 11.1%; that for `COc1ccc(CNC2Cc3ccccc3C2)cc1-c1ccc(S(=O)(=O)NCCN2CCCC2)cc1`, 1.44%; that for `CN1CCCN(Cc2ccc(-c3ccc(NC(=O)c4ccc(C#N)cc4)cc3)cc2)CC1`, -0.51%.
On the same count and under the same terms, the result for `CN1CCCN(Cc2ccc(-c3cccc(NC(=O)c4cccc(Cl)c4)c3)cc2)CC1` reads 9.2%; that for `CCN(CCO)Cc1ccc(-c2ccc(NS(=O)(=O)c3cccc4cccnc34)cc2)cc1`, 95.5%.
For `COc1ccc(C(=O)Nc2nonc2-c2ccc(OC)c(OC)c2)cc1Cl`, the inhibition is -0.18%.
With `Cc1c(C(=O)Nc2cc(Sc3ccc(F)cc3)cc([N+](=O)[O-])c2)sc2ncn(Cc3ccccc3F)c(=O)c12`, the inhibition is 9.11%.
In the case of `Cc1ccc2c(OCCN3CCC(Cc4cc5c(cc4F)OCC(=O)N5)CC3)cc(F)cc2n1`, the inhibition was 4.63%.
Consider `CN1CCN(Cc2cccc(Nc3nccc(Nc4ccc(Oc5ccccc5)cc4)n3)c2)CC1`, for which the inhibition amounted to 7.05%.
The same measure, in the same setting: the figure for `CC1CCCC(NCc2c(O)ccc3ccccc23)C1` (stereo not given) is 3.22%; for `Cc1cc(-c2ccc(CNC3CCN(C)CC3)cc2)ccc1S(=O)(=O)NCc1ccccc1` it is 3.32%.
Take `Cc1cccc2nc(-c3cccc(-c4cccc(CNCc5ccc(S(C)(=O)=O)cc5)c4)c3)[nH]c12`: the inhibition turned out to be 0.32%.
Regarding `COc1ccc(Nc2nc(N/N=C/c3ccc(-c4ccc([N+](=O)[O-])cc4)o3)nc(Nc3ccccc3)n2)cc1`, the inhibition is 10.6%.
Same read-out and setting: the result for `Cc1ccccc1NC(=O)C1CSCN1C(=O)OCc1ccccc1` (stereo not given) reads -0.23%; that for `CCOc1cc(C(=O)NCc2cc(Cl)cc(Cl)c2)ccc1-c1nc2cc(Cl)ccc2[nH]1`, 2.18%.
On the same count and under the same terms, the result for `CCNc1cc(C(=O)N[C@@H](Cc2ccccc2)[C@H](O)CNC2(CCC(C)C)CC2)cc(N2CCCCS2(=O)=O)c1` reads -0.04%; that for `O=C(Nc1ccccc1N1CCOCC1)c1ncoc1-c1ccccc1C(F)(F)F`, 2.36%.
On the same count and under the same terms, the figure for `O=C(Nc1ccc(S(=O)(=O)N2CCCCC2)cc1)c1cc(-c2cc(Cl)ccc2O)n[nH]1` is 6.9%; for `O=C(Nc1ccncc1)c1cn(-c2ccccc2)nc1-c1cccs1` it is 2.4%; for `Cc1nc(C)c(-c2ccc(-c3ccc(F)cc3)cc2)c(O)c1Cl` it is 2.48%.
Take `CCN(CC)CCCNCc1ccc(-c2ccc(C(F)(F)F)cc2)cc1`: the inhibition stood at 2.78%.
`N#Cc1ccc2c(c1)CCN(CCC1CCC(NC(=O)/C=C/c3cc(Br)cs3)CC1)CC2` (stereo not given): the inhibition was found to be 2.93%.
On the same count and under the same terms, the figure for `CS(=O)(=O)Nc1cccc(-c2cnc3[nH]cc(-c4cccc(CN)c4)c3c2)c1` is 3.29%.
The same measure, in the same setting: the figure for `CN(C)CCN(C)Cc1cccc(-c2ccc3c(Nc4ccc(F)cc4Cl)ccnc3c2)c1` is 4.55%.
Same read-out and setting: the figure for `Cc1cc(N[C@@H](CC(C)C)C(=O)NCc2cccc(F)c2)nc(NCCc2ccccc2)n1` is 4.78%; for `CN(C)c1ccc(CN2CCC(CNC(=O)c3cc(-c4cccc(F)c4)cs3)C2)cc1` (stereo not given) it is -1.31%.
As for `COc1ccc(C(=O)NCc2ccccc2-c2ccc(C(C)(C)C)cc2)cc1O`, the inhibition worked out at 5.39%.
On the same count and under the same terms, the figure for `COc1ccc2nccc([C@@H](O)CN3CCC(NCc4ccc5c(n4)NCCC5)CC3)c2c1` is 6.43%.
For the molecule `CN(C)CCOc1ccc(-c2cc(-c3ccc(Cl)c(O)c3)c(-c3ccncc3)o2)cc1`, the inhibition was -0.72%.
For the molecule `CC(C)CCNC(=O)C1Cc2c([nH]c3cc(Br)ccc23)C2(CCN(CCc3ccccc3)CC2)N1` (stereo not given), the inhibition turned out to be 2.47%.
`O=C(Nc1ccc(OC2CCN(Cc3ccc(F)cc3)CC2)cc1)c1cccs1`: the inhibition stood at 0.37%.
On the same count and under the same terms, the figure for `Cc1c(CC(=O)N(C)C2CCN(CCCCCNC(=O)/C=C/c3ccc(Cl)c(Cl)c3)CC2)sc2ccc(Cl)cc12` is 0.91%; for `Cc1nnc2c(N(C(=O)NCCc3ccccc3)C(=O)NCCc3ccccc3)cc3cc(Cl)ccc3n12` it is 10.1%.

The target in the next assay is Glucose transporter (Leishmania mexicana) (UniProt O61059). Briefly: ST_JUDE_LEISH: Cytotoxicity at 2uM final concentration against transgenic Leishmania Mexicana promastigotes LmGT2 that are glucose transport deficient and complemented with the L. Mexicana glucose transporter 2. Activity is measured by DNA content using SYBR green in vitro. Format: functional.
As for `Oc1ccc2[nH]c(-c3ccc(F)cc3F)nc2c1CN1CCC(O)(c2ccccc2)CC1`, the inhibition worked out at 0.37%.
Same read-out and setting: the result for `CC(Cc1ccc(NC(=O)c2ccc(CNCc3ccccc3)cc2)cc1)N(CCc1cccc(Cl)c1)C(=O)OC(C)(C)C` (stereo not given) reads 3.04%; that for `Cc1cccc(Nc2nc(N)c3ccccc3n2)c1`, 5.71%; that for `Cc1nc(C)c(CC(=O)Nc2cccc(-c3cccc(-c4nc5cc(C(F)(F)F)ccc5[nH]4)c3)c2)s1`, 1.2%.
On the same count and under the same terms, the result for `CC(C)n1cc(CN2CCCC(C(=O)Nc3cccc(-c4cc5ccccc5[nH]4)c3)C2)cn1` (stereo not given) reads -0.59%.
On the same count and under the same terms, the figure for `CN1CCCC1CCNc1ncc2c(-c3ccc(NC(=O)Nc4cc(C(F)(F)F)ccc4F)c(F)c3)nn(C)c2n1` (stereo not given) is -0.39%.
For the molecule `COc1c(C(=O)NC2CCN(Cc3ccccc3)C2)cnc2ccccc12` (stereo not given), the inhibition stood at 8.95%.
On the same count and under the same terms, the figure for `Cc1ccc(NC(=O)c2ccc3nccnc3c2)cc1OC1CCN(Cc2ccc(F)cc2)CC1` is 10.5%; for `COc1ccc(CNC2Cc3ccccc3C2)cc1-c1ccc(S(=O)(=O)NCCN2CCCC2)cc1` it is -2.73%.
As to `CN1CCCN(Cc2ccc(-c3ccc(NC(=O)c4ccc(C#N)cc4)cc3)cc2)CC1`, the inhibition is -0.13%.
Still for that read-out and setting: the result for `CN1CCCN(Cc2ccc(-c3cccc(NC(=O)c4cccc(Cl)c4)c3)cc2)CC1` reads 9.24%; that for `CCN(CCO)Cc1ccc(-c2ccc(NS(=O)(=O)c3cccc4cccnc34)cc2)cc1`, 92.4%; that for `COc1ccc(C(=O)Nc2nonc2-c2ccc(OC)c(OC)c2)cc1Cl`, -0.55%.
Same read-out and setting: the figure for `Cc1c(C(=O)Nc2cc(Sc3ccc(F)cc3)cc([N+](=O)[O-])c2)sc2ncn(Cc3ccccc3F)c(=O)c12` is 8.4%; for `Cc1ccc2c(OCCN3CCC(Cc4cc5c(cc4F)OCC(=O)N5)CC3)cc(F)cc2n1` it is 3.85%.
For `CN1CCN(Cc2cccc(Nc3nccc(Nc4ccc(Oc5ccccc5)cc4)n3)c2)CC1`, the inhibition stood at 5.8%.
Same read-out and setting: the result for `CC1CCCC(NCc2c(O)ccc3ccccc23)C1` (stereo not given) reads 3.69%.
For `Cc1cc(-c2ccc(CNC3CCN(C)CC3)cc2)ccc1S(=O)(=O)NCc1ccccc1`, the inhibition came out at 1.14%.
On to `Cc1cccc2nc(-c3cccc(-c4cccc(CNCc5ccc(S(C)(=O)=O)cc5)c4)c3)[nH]c12`, for which the inhibition was -0.24%.
On the same count and under the same terms, the result for `COc1ccc(Nc2nc(N/N=C/c3ccc(-c4ccc([N+](=O)[O-])cc4)o3)nc(Nc3ccccc3)n2)cc1` reads 9.94%; that for `Cc1ccccc1NC(=O)C1CSCN1C(=O)OCc1ccccc1` (stereo not given), -0.28%.
Regarding `CCOc1cc(C(=O)NCc2cc(Cl)cc(Cl)c2)ccc1-c1nc2cc(Cl)ccc2[nH]1`, the inhibition is 1.11%.
Same read-out and setting: the result for `CCNc1cc(C(=O)N[C@@H](Cc2ccccc2)[C@H](O)CNC2(CCC(C)C)CC2)cc(N2CCCCS2(=O)=O)c1` reads -0.78%; that for `O=C(Nc1ccccc1N1CCOCC1)c1ncoc1-c1ccccc1C(F)(F)F`, 2.48%.
Turning to `O=C(Nc1ccc(S(=O)(=O)N2CCCCC2)cc1)c1cc(-c2cc(Cl)ccc2O)n[nH]1`, the inhibition amounted to 4.71%.
For `O=C(Nc1ccncc1)c1cn(-c2ccccc2)nc1-c1cccs1`, the inhibition was 3.52%.
Still for that read-out and setting: the result for `Cc1nc(C)c(-c2ccc(-c3ccc(F)cc3)cc2)c(O)c1Cl` reads 0.55%; that for `CCN(CC)CCCNCc1ccc(-c2ccc(C(F)(F)F)cc2)cc1`, -0.45%; that for `N#Cc1ccc2c(c1)CCN(CCC1CCC(NC(=O)/C=C/c3cc(Br)cs3)CC1)CC2` (stereo not given), -0.56%.
Same read-out and setting: the result for `CS(=O)(=O)Nc1cccc(-c2cnc3[nH]cc(-c4cccc(CN)c4)c3c2)c1` reads 3.74%; that for `CN(C)CCN(C)Cc1cccc(-c2ccc3c(Nc4ccc(F)cc4Cl)ccnc3c2)c1`, 12.7%; that for `Cc1cc(N[C@@H](CC(C)C)C(=O)NCc2cccc(F)c2)nc(NCCc2ccccc2)n1`, 2.16%.
Same read-out and setting: the figure for `CN(C)c1ccc(CN2CCC(CNC(=O)c3cc(-c4cccc(F)c4)cs3)C2)cc1` (stereo not given) is -9.42%; for `COc1ccc(C(=O)NCc2ccccc2-c2ccc(C(C)(C)C)cc2)cc1O` it is 1.49%; for `COc1ccc2nccc([C@@H](O)CN3CCC(NCc4ccc5c(n4)NCCC5)CC3)c2c1` it is 6.5%.
For the molecule `CN(C)CCOc1ccc(-c2cc(-c3ccc(Cl)c(O)c3)c(-c3ccncc3)o2)cc1`, the inhibition turned out to be 4.9%.
On to `CC(C)CCNC(=O)C1Cc2c([nH]c3cc(Br)ccc23)C2(CCN(CCc3ccccc3)CC2)N1` (stereo not given), for which the inhibition was -3.76%.
As for `O=C(Nc1ccc(OC2CCN(Cc3ccc(F)cc3)CC2)cc1)c1cccs1`, the inhibition was -2.79%.
With `Cc1c(CC(=O)N(C)C2CCN(CCCCCNC(=O)/C=C/c3ccc(Cl)c(Cl)c3)CC2)sc2ccc(Cl)cc12`, the inhibition worked out at 5.9%.
Still for that read-out and setting: the result for `Cc1nnc2c(N(C(=O)NCCc3ccccc3)C(=O)NCCc3ccccc3)cc3cc(Cl)ccc3n12` reads 8.99%.

The values are drawn from ChEMBL document CHEMBL3433997, “St. Jude Leishmania screening dataset” (2016).
